Results: PubChem BioAssay (NCI)
Where “and” joins values, the source holds several entries; their conditions need not be identical. Equal entries are not always repeated. This is part of a sample that, as a whole, favours compounds with a hit. Of some 83,000 tested, about 20% had one in any assay.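 96-well plates, one dose, 48 hours. Percent growth reported; active if below 10.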 Calls of active or inactive are those of the source.

Each compound was assayed on MDA-MB-468 breast (assay: NCI-60 one-dose screen, 48 h (100 = growth as untreated, 0 = no growth, -100 = all killed)). Settings: 10 µM unless noted.

Compound	growth
COc1cc2c(Oc3ccc4[nH]c(C)cc4c3F)ncnc2cc1OCCCN1CCCC1	99.4% (inactive)
Cc1cc(=O)[nH]c(N/N=C/c2ccccc2O)n1	58.1% (inactive)
COc1cc(C2CC(=O)Nc3c2cnn3Cc2ccco2)cc2c1OCCO2 (stereo not given)	73.8% (inactive)
Cc1ccc(S(=O)(=O)Nc2ccc(-c3cc(-c4cccc(F)c4)c(C#N)c(N)n3)cc2)cc1	-14.9% (active)
Nc1nc(-c2cccc([N+](=O)[O-])c2)c(N=Nc2ccccc2Cl)s1	55.2% (inactive)
O=C(N/N=C/c1ccc(Cl)cc1)c1ccc(Cc2n[nH]c(=O)c3cccnc23)cc1	89.8% (inactive)
CC1=C([Se]CC(OC(=O)CC[Se]c2ccccc2)C(=O)NCCCCCC(=O)OCc2ccccc2)C(=O)c2ccccc2C1=O (stereo not given)	-7.59% (active)
CC(=S)NC(=O)C(=O)/C=C1/NC(=O)C(=O)S1	102% (inactive)
N#Cc1cccc(C2C3=C(COC3=O)N(CCO)c3cc4c(cc32)OCO4)c1 (stereo not given)	21% (inactive)
Cc1ccc(NS(=O)(=O)c2ccc(C)cc2)cc1	94.4% (inactive) and 87.3% (inactive)
COc1ccc(/C=C/c2nnc(/C=C/c3ccc(OC)c(OC)c3)o2)cc1OC	19% (inactive)
CCN(CC)CCOc1ccc(Cl)c(C)c1	103% (inactive)
Cc1cc(O)c2c(c1)C(=O)c1cc(O)cc(O)c1C2=O	73.2% (inactive)
O=C1/C(=C/c2ccccc2F)CNC/C1=C\c1ccccc1F	-59.7% (active)
COc1cc(O)c2c(c1)[C@H]1O[C@@H]1C[C@H](O)[C@H](O)C(=O)/C=C\C[C@H](C)OC2=O	-1.54% (active)
COc1ccc(NC(=O)c2cc(OC)c(OC)c(OC)c2)cc1O	29.8% (inactive)
CCCC(=O)NC(c1cccnc1)c1cc(C(C)(C)C)c2cccnc2c1O (stereo not given)	-20.4% (active)
COc1cccc(/C=C2\Oc3cc(OCCN4CCCC4)ccc3C2=O)c1	82.8% (inactive)
CS(=O)(=O)OCC(COS(C)(=O)=O)C(c1ccccc1)c1ccccc1	102% (inactive)
COc1cc(/C=C/C(=O)c2c(C)nc3ccccc3c2/C=C/c2ccc(C)cc2)cc(OC)c1OC	18.9% (inactive)

Compound	growth
CCCc1c(OC(=O)c2ccccc2)nc2[nH]c(=O)sc2c1C	84.4% (inactive)
Oc1ccc(CN2CCC(N3CCOCC3)CC2)c2cccnc12	36.6% (inactive)
COc1ccc(-c2nc3ccc(-c4nc5ccc(N6CCN(c7ccc(F)cc7)CC6)cc5[nH]4)cc3[nH]2)cc1OC	67.4% (inactive)
C[N+](C)(C)C(=O)c1ccccc1	101% (inactive)
CC/C(=C(/c1ccc(O)cc1)c1ccc(OCCN2CCCCC2)cc1)c1ccc(OC)cc1	60.7% (inactive)
CCNC(=O)N1CCc2cc(OC)c(OCCc3ccc(OC)cc3)cc2C1c1ccc(OC)cc1C (stereo not given)	12.6% (inactive)
CCn1cc(C(=O)O)c(=O)c2cc(F)c(N3CCN(CC(=O)Nc4ccc(C(C)=O)cc4)CC3)cc21	108% (inactive)
COc1ccc(/C=C2/CN(C(=O)c3ccccc3F)C/C(=C\c3ccc(OC)cc3)C2=O)cc1	1.01% (active)
[N-]=[N+]=NCc1ncc(-c2ccc(C(F)(F)F)cc2)c(NC2CCCCCC2)n1	103% [50 µM] (inactive)
COc1ccc(C(OCC2OC(n3ccc(NC(=O)c4ccccc4)nc3=O)C(O)C2O)(c2ccccc2)c2ccccc2)cc1 (stereo not given)	45.9% (inactive)
C=C1C(=O)O[C@H]2[C@H]1CC/C(COC(=O)NCCc1cccc(OC)c1)=C\CC[C@@]1(C)O[C@@H]21	18.9% (inactive)
O=C(O)c1ccccc1Oc1cc(-c2ccco2)nc(OCCN2CCOCC2)n1	105% (inactive)
CCN(CC)c1ccc(/C=C/C2=[N+](C)c3ccccc3C2(C)C)c(C)c1	-9.14% (active)
O=c1oc2ccccc2cc1-c1nn(-c2ccccc2)cc1/C=N/Nc1nc(-c2ccccc2)c(N=Nc2ccccc2)s1	48.5% (inactive)
O=C(N/N=C/c1ccc(Cl)s1)c1[nH]c2ccc(Br)cc2c1-c1ccccc1	2.96% (active)
O=C(OC[C@@H]1CO1)c1cccc2c(=O)c3ccccc3[nH]c12	-52% (active)
COc1cc(OC)c(/C=C/c2cc[n+](C)c3ccccc23)c(OC)c1	-20.6% (active)
COc1ccc(C(=O)/C=C/c2c(Cl)nc3c(c(C)nn3-c3ccccc3)c2-c2ccc(Br)cc2)cc1	103% (inactive)
CC#Cc1nc2ccccc2c(=O)[nH]1	14.8% (inactive)
COc1ccc(/C=C/c2nc(Nc3ccc(S(=O)(=O)Nc4nc(C)cc(C)n4)cc3)c3ccccc3n2)cc1	24% (inactive)
